From PubChem BioAssay (NCATS)
Results filed as inconclusive are left out. Calls of active or inactive are those of the source. Unless noted, calls come from the whole dose curve; as a rule, active = well fitted curve in either direction with a large enough effect (not every such curve was filed as active); inconclusive = small, poorly fitted or top-dose-only effect, or another doubt; inactive = flat fitted curve, though single readings scatter.

Experiments:
[1] = molecular target: Lysosomal acid glucosylceramidase (Homo sapiens) (UniProt P04062); experiment: Glucocerebrosidase-p2 (AID 348; in the data active = potency below about 10 µM; note: potency is the fitted concentration of half-maximal effect); conditions: purified GBA, blue fluorogenic substrate, 40 min
Chain of Lysosomal acid glucosylceramidase (Homo sapiens) (P04062 whole entry, looked up): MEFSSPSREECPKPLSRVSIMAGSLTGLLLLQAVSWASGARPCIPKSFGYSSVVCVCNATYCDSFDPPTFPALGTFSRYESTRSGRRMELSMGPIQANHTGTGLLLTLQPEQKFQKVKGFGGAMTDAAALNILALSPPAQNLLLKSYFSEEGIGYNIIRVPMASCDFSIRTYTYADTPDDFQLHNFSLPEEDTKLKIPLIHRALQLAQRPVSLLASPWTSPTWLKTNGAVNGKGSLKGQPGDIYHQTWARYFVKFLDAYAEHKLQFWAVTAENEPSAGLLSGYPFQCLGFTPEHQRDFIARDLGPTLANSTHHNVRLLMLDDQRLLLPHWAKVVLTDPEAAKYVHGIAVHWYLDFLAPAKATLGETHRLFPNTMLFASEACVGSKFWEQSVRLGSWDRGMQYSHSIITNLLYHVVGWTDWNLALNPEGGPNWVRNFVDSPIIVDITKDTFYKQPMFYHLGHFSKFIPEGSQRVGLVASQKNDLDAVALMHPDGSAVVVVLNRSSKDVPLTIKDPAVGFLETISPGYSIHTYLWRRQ
Procedure, shortened: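 Normal human glucocerebrosidase (0.2 nM) with blue fluorogenic substrate (80 uM final) in citrate/phosphate pH 5.9 with 10mM sodium taurocholate, 0.01% tween-20; 40 min RT, NaOH/glycine stop; fluorescence Ex 365/Em 440; AC50 from a titration from 0.6 nM upwards.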

[2] = Stat Signaling Pathway (AID 446); conditions: ME-180 SIE beta-lactamase reporter, IL-6 stimulated, 5 h; at 7.69 µM (top of the series) unless noted;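 note: ME-180 cervical cancer cells given 40 pM IL-6 alongside compound; SIE-controlled beta-lactamase reporter measured as 460/530 nm FRET emission ratio; % is set by controls: 0 for no effect and ±100 for the full control effect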
Procedure, shortened: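 FRET read-out (405 nm excitation, 460/530 nm emission) of a beta-lactamase reporter under a STAT-inducible element in ME-180 cervical carcinoma cells. Cells with compound receive 40 pM IL-6 for 5 h. Values are normalised to AC90 stimulation and AC90 JAK-inhibitor controls.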

[3] = molecular target: Glucocorticoid receptor (Homo sapiens) (UniProt P04150); experiment: GR-EFC Redistribution (AID 451; calls by dose curve; note: potency is the fitted concentration of half-maximal effect); conditions: CHO-K1 GR-EFC translocation, beta-gal luminescence, 2 h
Chain of Glucocorticoid receptor (Homo sapiens) (P04150 whole entry, looked up, the tested form may be a part): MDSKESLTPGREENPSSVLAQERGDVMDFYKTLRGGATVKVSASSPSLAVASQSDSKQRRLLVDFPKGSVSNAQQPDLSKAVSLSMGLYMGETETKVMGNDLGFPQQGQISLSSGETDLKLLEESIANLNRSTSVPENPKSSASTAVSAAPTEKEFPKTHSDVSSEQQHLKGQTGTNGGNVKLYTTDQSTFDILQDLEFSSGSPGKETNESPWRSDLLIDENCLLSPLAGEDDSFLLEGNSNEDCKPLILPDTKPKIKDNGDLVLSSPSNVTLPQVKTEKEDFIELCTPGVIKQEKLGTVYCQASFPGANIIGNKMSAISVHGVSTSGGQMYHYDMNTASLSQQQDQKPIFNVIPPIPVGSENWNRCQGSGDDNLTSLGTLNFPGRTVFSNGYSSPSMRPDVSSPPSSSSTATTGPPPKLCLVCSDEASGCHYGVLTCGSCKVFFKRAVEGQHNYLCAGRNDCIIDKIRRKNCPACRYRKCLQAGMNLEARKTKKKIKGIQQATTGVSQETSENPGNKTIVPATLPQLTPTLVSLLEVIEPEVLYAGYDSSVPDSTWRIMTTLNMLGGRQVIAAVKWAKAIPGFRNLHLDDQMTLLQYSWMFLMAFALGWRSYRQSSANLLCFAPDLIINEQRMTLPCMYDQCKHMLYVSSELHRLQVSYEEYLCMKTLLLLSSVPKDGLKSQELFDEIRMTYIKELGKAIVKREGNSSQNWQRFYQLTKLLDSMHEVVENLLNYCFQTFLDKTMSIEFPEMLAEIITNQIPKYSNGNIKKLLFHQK
Procedure, shortened: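 CHO-K1 cells expressing nuclear EA and GR-ED fragments of b-gal; compounds titrated up to 46 uM final, 2 h at 37 C. GR nuclear translocation read as complemented b-gal luminescence after 1 h RT detection.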

[4] = molecular target: Mitogen-activated protein kinase 10 (Mus musculus) (UniProt Q61831); experiment: JNK3 AlphaScreen Assay (AID 530); conditions: JNK3 lysate, c-Jun phosphorylation; series mostly up to 57.1 µM;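 note: kinase came from lysate of stimulated human HepG2 cells; signal reports phosphorylation of biotinylated GST-cJun 1-79 at Ser73 with 10 µM ATP; % is set by controls: 0 for no effect and ±100 for the full control effect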
Procedure, shortened: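 Activity was read by AlphaScreen after JNK3-containing HepG2 lysate (cytokine pre-activated) phosphorylated biotinylated GST-cJun with 10 uM ATP at room temperature. Phospho-Ser73 cJun antibody with Protein-A acceptor beads provided detection.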

[5] = molecular target: 3',5'-cyclic-AMP phosphodiesterase 4B (Homo sapiens) (UniProt Q07343); experiment: qHTS Assay for Inhibitors of PDE-IV (AID 607; active = well fitted activation curve with a large enough effect in the main read-out, with a control signal flat, not every such curve was filed as active; note: % of control where 0% means no effect); conditions: HEK293 ACTOne CNG channel cells, membrane potential fluorescence; series mostly up to 22.9 µM
Chain of 3',5'-cyclic-AMP phosphodiesterase 4B (Homo sapiens) (Q07343 whole entry, looked up): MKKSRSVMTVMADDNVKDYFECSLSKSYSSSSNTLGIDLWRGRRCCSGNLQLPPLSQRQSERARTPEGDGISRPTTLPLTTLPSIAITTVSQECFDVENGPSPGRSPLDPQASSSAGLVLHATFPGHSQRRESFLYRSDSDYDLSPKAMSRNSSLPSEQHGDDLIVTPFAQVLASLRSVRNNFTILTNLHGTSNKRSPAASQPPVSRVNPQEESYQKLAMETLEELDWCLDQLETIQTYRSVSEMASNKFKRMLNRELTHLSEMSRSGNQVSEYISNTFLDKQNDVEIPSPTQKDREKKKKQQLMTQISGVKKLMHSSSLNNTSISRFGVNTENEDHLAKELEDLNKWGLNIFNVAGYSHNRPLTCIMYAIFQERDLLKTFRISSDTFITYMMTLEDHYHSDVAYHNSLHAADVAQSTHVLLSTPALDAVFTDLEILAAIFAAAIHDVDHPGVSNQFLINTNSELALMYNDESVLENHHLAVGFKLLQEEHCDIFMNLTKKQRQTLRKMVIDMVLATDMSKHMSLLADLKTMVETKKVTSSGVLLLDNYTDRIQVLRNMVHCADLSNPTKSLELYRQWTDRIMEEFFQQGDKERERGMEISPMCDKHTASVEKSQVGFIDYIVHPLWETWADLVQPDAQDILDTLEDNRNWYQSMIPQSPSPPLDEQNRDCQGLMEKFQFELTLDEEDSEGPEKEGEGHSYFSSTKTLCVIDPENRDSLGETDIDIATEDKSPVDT
Procedure, shortened: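 Cell-based read-out of cAMP via a modified cyclic nucleotide-gated channel and membrane potential dye (535/590 nm) in HEK293 cells expressing PDE4 endogenously. Compounds tested up to 22.9 uM final; 100 uM RO 20-1724 reference.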

[6] = Primary qHTS for small molecule stabilizers of the endoplasmic reticulum resident proteome: Secreted ER Calcium Modulated Protein (SERCaMP) assay (AID 1508630; active = well fitted curve in the direction sought with a large enough effect; an effect the other way counts as inactive or inconclusive; note: % is set by controls: 0 for no effect and ±100 for the full control effect); conditions: SH-SY5Y GLuc-SERCaMP (Gaussia luciferase released on ER calcium loss) secretion, thapsigargin, luminescence; series mostly up to 38.4 µM
Procedure, shortened: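 The SH-SY5Y reporter protocol was run at 3 concentrations up to 38.3 uM (primary) or 11 concentrations (follow-up): 16 h compound, 100 nM thapsigargin for 4 h, then extracellular luciferase luminescence.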

[7] = molecular target: Cytochrome P450 1A2 (Homo sapiens) (UniProt P05177); experiment: p450-cyp1a2 (AID 410; calls by dose curve; note: potency is the fitted concentration of half-maximal effect); conditions: recombinant CYP1A2, luciferin-ME demethylation, luminescence; series mostly up to 57 µM
Chain of Cytochrome P450 1A2 (Homo sapiens) (P05177 whole entry, looked up): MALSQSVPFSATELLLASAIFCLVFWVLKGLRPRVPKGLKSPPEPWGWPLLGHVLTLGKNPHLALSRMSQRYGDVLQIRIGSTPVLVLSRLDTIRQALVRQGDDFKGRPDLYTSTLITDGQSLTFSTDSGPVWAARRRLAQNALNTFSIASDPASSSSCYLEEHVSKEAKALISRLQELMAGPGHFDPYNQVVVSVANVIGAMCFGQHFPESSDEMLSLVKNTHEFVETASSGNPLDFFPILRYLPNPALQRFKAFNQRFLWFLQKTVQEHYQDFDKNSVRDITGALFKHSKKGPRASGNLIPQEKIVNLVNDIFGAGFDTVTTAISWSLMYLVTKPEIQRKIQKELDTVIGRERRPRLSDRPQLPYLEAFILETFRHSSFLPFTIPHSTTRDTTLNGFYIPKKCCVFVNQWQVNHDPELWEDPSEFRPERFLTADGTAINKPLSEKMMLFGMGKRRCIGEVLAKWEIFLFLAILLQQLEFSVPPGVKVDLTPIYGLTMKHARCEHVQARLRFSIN
Procedure, shortened: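 Luminescent demethylation readout: Luciferin-ME (100uM, equal to Km) turned over by 20nM CYP1A2 for 60 min at room temperature after NADPH regeneration addition, following 10 min compound preincubation. Normalization used 57 uM furafylline as full inhibition.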

[8] = molecular target: Glucocorticoid receptor (Homo sapiens) (UniProt P04150); experiment: GR-GFP Redistribution (AID 450;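 active = compounds whose dose series gives a full or clear partial fitted curve of increased nuclear translocation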; note: potency is the fitted concentration of half-maximal effect); conditions: U2OS GR-GFP nuclear translocation, laser cytometry, 2 h
[9] = qHTS Assay for Identification of Small Molecule Agonists for Hypoxia Response Element Signaling Pathway (AID 914; active = well fitted activation curve with a large enough effect in the signal ratio, with a control signal flat, not every such curve was filed as active; the % refers to the signal ratio; note: potency is the fitted concentration of half-maximal effect; for activation: % of control where 0% means no effect); conditions: ME-180 HRE-bla reporter, beta-lactamase ratio, CoCl2, 17 h; activation: stronger effect = higher value
Procedure, shortened: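 HRE-bla ME-180 assay for agonist-like enhancement of an EC50 CoCl2 stimulus: 17 h at 37 degrees Celsius, CCF4 for 2.5 h, ratiometric 460/530 nm signal converted to %Activity and fitted to AC50.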

[10] = AP1 Signaling Pathway (AID 357); conditions: ME-180 (cervical carcinoma) AP-1-bla reporter, EGF-induced, beta-lactamase ratio, 5 h; at 7.69 µM (top of the series) unless noted;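 note: ME-180 reporter cells stimulated with EGF at its EC50 level; % is set by controls: 0 for no effect and ±100 for the full control effect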
Procedure, shortened: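 First, ME-180 AP-1-bla cells were cultured overnight at 37 °C in low-serum Opti-MEM. Next, titrated compounds with EC50 EGF were incubated 5 hours. Finally, CCF4 was added for 2.5 hours and the 460/530 nm ratio recorded.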

[11] = NFAT Signaling Pathway (AID 444); conditions: Jurkat NFAT-bla M1, carbachol, beta-lactamase ratio, 5 h; at 7.69 µM (top of the series) unless noted
Procedure, shortened: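 Jurkat cells with NFAT-driven β-lactamase reporter and co-expressed M1 receptor, stimulated with carbachol (final 1 uM, ~EC50), compound titration, 5 h at 37 °C. CCF4 loaded 1 h at RT; 460/530 nm ratio gave %activity and AC50.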

[12] = molecular target: Cytochrome P450 3A4 (Homo sapiens) (UniProt P08684); experiment: qHTS Assay for Activators of Cytochrome P450 3A4 (AID 885; active = well fitted curve in the direction sought with a large enough effect; an effect the other way counts as inactive or inconclusive; note: nearly all actives have a fitted effect of over 65% in size); conditions: recombinant CYP3A4, Luciferin-PPXE luminescence, 60 min; series mostly up to 57.1 µM
Chain of Cytochrome P450 3A4 (Homo sapiens) (P08684 whole entry, looked up): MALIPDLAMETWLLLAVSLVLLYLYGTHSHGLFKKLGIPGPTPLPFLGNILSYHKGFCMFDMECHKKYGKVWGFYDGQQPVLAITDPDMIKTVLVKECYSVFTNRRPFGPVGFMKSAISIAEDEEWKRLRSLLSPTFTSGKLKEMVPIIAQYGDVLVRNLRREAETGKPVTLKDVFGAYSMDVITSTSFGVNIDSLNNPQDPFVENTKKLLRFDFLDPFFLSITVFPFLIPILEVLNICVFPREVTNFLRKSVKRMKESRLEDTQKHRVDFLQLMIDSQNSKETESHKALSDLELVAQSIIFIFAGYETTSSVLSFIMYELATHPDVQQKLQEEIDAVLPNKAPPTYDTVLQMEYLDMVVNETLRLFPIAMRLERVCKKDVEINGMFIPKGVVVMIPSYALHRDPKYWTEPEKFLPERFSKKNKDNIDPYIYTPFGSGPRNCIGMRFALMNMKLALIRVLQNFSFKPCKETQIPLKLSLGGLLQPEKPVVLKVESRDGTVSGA
Procedure, shortened: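 Luminescent readout of luciferin formed from 25 uM Luciferin-PPXE (KM level) by 20 nM CYP3A4 in 200 mM KPO4, with 60 min NADPH-driven reaction at room temperature after 10 min compound exposure. Ketoconazole (57 uM) defined 100% inhibition.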

[13] = molecular target: Cytochrome P450 3A4 (Homo sapiens) (UniProt P08684); experiment: qHTS Assay for Inhibitors and Substrates of Cytochrome P450 3A4 (AID 884; active = well fitted curve in the direction sought with a large enough effect; an effect the other way counts as inactive or inconclusive; note: potency is the fitted concentration of half-maximal effect; nearly all actives have a fitted effect of over 50% in size); conditions: recombinant CYP3A4, Luciferin-PPXE luminescence; series mostly up to 57.1 µM
Procedure, shortened: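 Luminescent readout of luciferin produced by CYP3A4 (20 nM) dealkylation of Luciferin-PPXE, 25 uM (its KM). NADPH-driven reaction ran 60 min at RT after 10 min compound preincubation; data scaled to 57 uM ketoconazole as 100% inhibition.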

[14] = molecular target: Cytochrome P450 2D6 (Homo sapiens) (UniProt P10635); experiment: qHTS Assay for Inhibitors and Substrates of Cytochrome P450 2D6 (AID 891; active = well fitted curve in the direction sought with a large enough effect; an effect the other way counts as inactive or inconclusive; note: potency is the fitted concentration of half-maximal effect; nearly all actives have a fitted effect of over 60% in size); conditions: recombinant CYP2D6, luciferin-ME EGE luminescence; series mostly up to 57.1 µM
Chain of Cytochrome P450 2D6 (Homo sapiens) (P10635 whole entry, looked up): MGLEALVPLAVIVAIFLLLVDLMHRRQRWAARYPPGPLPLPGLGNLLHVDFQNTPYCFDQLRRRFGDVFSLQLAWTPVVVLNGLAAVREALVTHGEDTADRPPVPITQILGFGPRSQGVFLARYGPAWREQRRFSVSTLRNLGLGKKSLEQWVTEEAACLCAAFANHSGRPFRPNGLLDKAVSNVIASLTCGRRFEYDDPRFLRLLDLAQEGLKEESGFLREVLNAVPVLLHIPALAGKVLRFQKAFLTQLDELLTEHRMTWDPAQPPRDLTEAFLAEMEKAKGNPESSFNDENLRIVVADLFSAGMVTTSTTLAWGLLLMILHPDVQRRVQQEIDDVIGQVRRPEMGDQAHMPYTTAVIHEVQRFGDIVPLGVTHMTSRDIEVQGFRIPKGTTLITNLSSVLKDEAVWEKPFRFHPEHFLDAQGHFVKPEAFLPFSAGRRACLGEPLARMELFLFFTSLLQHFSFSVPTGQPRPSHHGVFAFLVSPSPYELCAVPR
Procedure, shortened: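 Luminescent read-out of luciferin formed by 5 nM human CYP2D6 demethylating 30 uM Luciferin-ME EGE (Km level) over 60 min at room temperature after NADPH regeneration addition. Data normalized to full inhibition by 1.43 uM quinidine.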

[15] = Confirmation and Secondary Assay for Modulators of Hemoglobin Beta Chain Splicing at IVS2 654 locus (AID 910; active = well fitted curve in the direction sought with a large enough effect; an effect the other way counts as inactive or inconclusive;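 note: HeLa cells stably carrying EGFP split by mutant beta-globin IVS2-654 intron; % of control where 0% means no effect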); conditions: HeLa EGFP-654 splicing reporter, GFP fluorescence, 48 h; series mostly up to 38.3 µM
Procedure, shortened: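 HeLa cells stably expressing EGFP interrupted by β-globin IVS2-654 intron, seeded overnight in Opti-MEM/2% FCS, then treated 2 days at 37 °C. Restored splicing read as total peak GFP intensity per well by laser scanning cytometry (488 nm excitation, 500–520 nm emission); 500 nM antisense PNA as control.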

[16] = Confirmation and Secondary Assay for Modulators of Hemoglobin Beta Chain Splicing at IVS2 705 locus (AID 930; active = well fitted curve in the direction sought with a large enough effect; an effect the other way counts as inactive or inconclusive;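 note: HeLa cells stably expressing the EGFP-705 splicing reporter; GFP fluorescence per well restored by corrected splicing of the IVS2-705 intron in EGFP; % of control where 0% means no effect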); conditions: HeLa EGFP-705 splicing reporter, GFP fluorescence, 48 h; series mostly up to 38.3 µM
Procedure, shortened: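 HeLa IVS2-705 EGFP reporter cells, 500/well, compound 2 d at 37C; correct splicing yields fluorescent EGFP. Control: 500 nM antisense PNA. Read-out: total peak GFP intensity.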

[17] = molecular target: Ubiquitin carboxyl-terminal hydrolase 1 (Homo sapiens) (UniProt O94782); experiment: Inhibitors of USP1/UAF1: Pilot qHTS (AID 504865; active = well fitted curve in the direction sought with a large enough effect; an effect the other way counts as inactive or inconclusive;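 note: rhodamine fluorescence freed from ubiquitin-rhodamine substrate followed over time; top concentration of the series differs between compounds; % is set by controls: 0 for no effect and ±100 for the full control effect; nearly all actives have a fitted effect of over 35% in size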); conditions: purified USP1/UAF1, Ub-rhodamine cleavage fluorescence; series mostly up to 54.9 µM
Chain of Ubiquitin carboxyl-terminal hydrolase 1 (Homo sapiens) (O94782 whole entry, looked up): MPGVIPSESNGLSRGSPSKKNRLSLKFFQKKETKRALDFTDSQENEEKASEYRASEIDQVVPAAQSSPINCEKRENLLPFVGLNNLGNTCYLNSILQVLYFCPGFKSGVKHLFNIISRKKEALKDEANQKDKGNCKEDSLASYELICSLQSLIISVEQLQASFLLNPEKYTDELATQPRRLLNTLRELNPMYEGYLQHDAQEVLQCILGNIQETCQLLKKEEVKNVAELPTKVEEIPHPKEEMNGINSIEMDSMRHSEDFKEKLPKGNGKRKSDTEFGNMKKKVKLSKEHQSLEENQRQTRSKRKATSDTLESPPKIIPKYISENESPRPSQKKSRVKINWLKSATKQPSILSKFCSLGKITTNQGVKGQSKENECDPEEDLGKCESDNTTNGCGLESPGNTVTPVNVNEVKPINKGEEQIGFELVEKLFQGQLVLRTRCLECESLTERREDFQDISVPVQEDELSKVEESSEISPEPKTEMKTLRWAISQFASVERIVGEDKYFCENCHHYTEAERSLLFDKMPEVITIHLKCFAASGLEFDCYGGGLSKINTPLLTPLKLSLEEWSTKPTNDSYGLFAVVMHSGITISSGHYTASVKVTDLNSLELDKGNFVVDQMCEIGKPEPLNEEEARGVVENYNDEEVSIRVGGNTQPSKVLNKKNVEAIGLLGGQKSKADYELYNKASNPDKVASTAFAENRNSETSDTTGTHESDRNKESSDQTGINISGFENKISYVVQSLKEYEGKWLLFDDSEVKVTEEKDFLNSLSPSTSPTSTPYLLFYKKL
Procedure, shortened: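 USP1/UAF1 complex (1nM) preincubated with compound 15 min at room temperature, then Ub-Rho substrate (150nM final) added. Fluorescence read kinetically at 480/540 nm, 6 reads every 60 seconds. Buffer: 50mM HEPES pH 7.8, 0.5mM EDTA, 0.1 mg/ml BSA, 1mM TCEP, 0.01% Tween-20.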

O=S(=O)(c1ccccc1)N1CCC2(CCCN(Cc3cc(C(F)(F)F)cc(C(F)(F)F)c3)C2)CC1
inactive: Potency [1] > 11.4 µM | activity, negative = inhibition [2] 5.03% | Potency [3] > 46 µM | Potency [4] | Potency [5] | outcome [6]

CN(C)c1ncc2nc(-c3ccccc3)c(=O)n(C3CC3)c2n1
active: Potency [7] 2.51 µM | Potency [9] 3.16 µM
inactive: Potency [1] > 11.4 µM | Potency [8] > 9.22 µM | Potency [3] > 46 µM | outcome [6]

O=c1c(-c2ccc(Cl)cc2)nc2cnc(N3CCOCC3)nc2n1C1CC1
inactive: activity change, negative = inhibition [10] 6.61% | activity change, negative = inhibition [11] -4.43% | activity, negative = inhibition [2] 26.7% | Potency [8] > 9.22 µM | Potency [3] > 46 µM | Potency [4] | Potency [5] | outcome [6]
active: Potency [7] 1.26 µM

O=c1c(-c2cc(F)cc(F)c2)nc2cnc(Oc3ccccc3)nc2n1C1CC1
active: Potency [7] 2.51 µM
inactive: activity change, negative = inhibition [10] -6.73% | activity change, negative = inhibition [11] -0.993% | activity, negative = inhibition [2] -0.523% | Potency [8] > 9.22 µM | Potency [3] > 46 µM | Potency [4] | Potency [5] | activation [9] 7.93% | outcome [6]

O=c1c(-c2cccs2)nc2cncnc2n1C1CC1
inactive: activity change, negative = inhibition [10] 0.545% | activity change, negative = inhibition [11] -2.79% | activity, negative = inhibition [2] -5.35% | Potency [8] > 9.22 µM | Potency [3] > 46 µM | Potency [4] | Potency [12] | outcome [6]
active: Potency [7] 2.51 µM

c1ccc(-c2ccc(N3CCCC4(CCNCC4)C3)cc2)cc1
active: Potency [7] 10 µM
inactive: activity change, negative = inhibition [10] 9.27% | activity change, negative = inhibition [11] 24.2% | activity, negative = inhibition [2] -2.12% | Potency [3] > 46 µM | Potency [5] | Potency [12] | outcome [6]

COc1cccc(-c2cncnc2NCCc2cnc[nH]2)c1
inactive: activity change, negative = inhibition [10] -20.9% | activity change, negative = inhibition [11] -4.17% | activity, negative = inhibition [2] -17% | Potency [8] > 46 µM | Potency [3] > 46 µM | Potency [4] | Potency [5] | Potency [12] | Potency [15] | outcome [16] | Potency [17] | outcome [6]
active: Potency [7] 0.398 µM | Potency [13] 0.631 µM | Potency [14] 7.94 µM

O=C(Nc1cccc(F)c1)N1CCCC2(CCN(C(=O)c3cccc(F)c3)CC2)C1
inactive: Potency [1] > 11.4 µM | activity, negative = inhibition [2] -9.43% | Potency [3] > 46 µM | Potency [4] | outcome [6]
